Source: PubChem
IDE exosite FP – exo-site inhibitors of human IDE, primary screen, biochemical, fluorescence anisotropy, probe displacement; Insulin-degrading enzyme (Homo sapiens), P14735; z-score at 20 µM; purified IDE, FL-6b probe fluorescence polarization; active compounds read low; hit rate 6.3% among 17,000;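 active means z-score of -3 or lower, meaning strong loss of probe binding signal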;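 further: His-tagged human IDE residues 42-1019 made in E. coli with 30 nM FL-6b probe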
Target sequence (P14735 42-1019 limits assumed): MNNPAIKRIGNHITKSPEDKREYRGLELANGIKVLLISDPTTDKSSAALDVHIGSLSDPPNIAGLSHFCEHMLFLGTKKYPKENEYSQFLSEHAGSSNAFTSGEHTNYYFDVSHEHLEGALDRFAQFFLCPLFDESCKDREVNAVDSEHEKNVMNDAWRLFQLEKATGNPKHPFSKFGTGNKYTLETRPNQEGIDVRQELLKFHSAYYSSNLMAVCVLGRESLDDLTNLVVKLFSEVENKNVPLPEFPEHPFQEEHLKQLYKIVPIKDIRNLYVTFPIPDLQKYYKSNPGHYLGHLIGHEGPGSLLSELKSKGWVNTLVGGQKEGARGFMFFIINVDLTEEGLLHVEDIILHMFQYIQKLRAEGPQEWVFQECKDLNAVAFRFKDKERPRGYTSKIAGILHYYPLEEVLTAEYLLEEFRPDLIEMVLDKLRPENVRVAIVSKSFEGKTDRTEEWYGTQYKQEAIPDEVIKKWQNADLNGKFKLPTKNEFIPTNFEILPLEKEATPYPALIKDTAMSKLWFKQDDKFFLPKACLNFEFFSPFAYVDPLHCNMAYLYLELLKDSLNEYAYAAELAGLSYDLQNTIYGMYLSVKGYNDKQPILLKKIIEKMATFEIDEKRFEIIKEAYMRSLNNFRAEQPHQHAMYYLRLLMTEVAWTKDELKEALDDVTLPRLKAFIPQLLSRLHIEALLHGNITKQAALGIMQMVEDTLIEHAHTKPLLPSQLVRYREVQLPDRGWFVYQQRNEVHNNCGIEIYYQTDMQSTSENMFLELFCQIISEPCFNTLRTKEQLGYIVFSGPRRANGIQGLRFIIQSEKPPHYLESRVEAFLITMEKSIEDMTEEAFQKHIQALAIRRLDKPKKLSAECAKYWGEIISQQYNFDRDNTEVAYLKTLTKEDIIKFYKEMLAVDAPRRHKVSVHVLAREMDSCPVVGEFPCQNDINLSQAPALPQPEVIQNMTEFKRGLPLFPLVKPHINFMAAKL
Numbers without * were called inactive; ! = not confirmed by another sample. The sample as a whole holds a higher share of hits than the screen did.

SMILES	IDE exosite FP
OC[C@@H]1[C@H](c2ccc(/C=C/c3ccccc3)cc2)[C@H]2CN(Cc3cncnc3)CCCCN12	-4.4*
CCC(=O)NC[C@H]1[C@@H](c2ccccc2)[C@H](CO)N1C(=O)C1CCC1	0.84
COc1ccc2c3c(n(C)c2c1)[C@@H](CO)N(Cc1cccc(Cl)c1)CC31CCN(C(=O)C2CC2)CC1	0.13
COc1ccc(-c2ccc([C@@H]3[C@@H](C#N)N(C(=O)C4CCCC4)[C@H]3CO)cc2)cc1	0.9
O=C(Nc1ccccc1F)N1CC(=O)N2[C@H](CO)[C@@H](c3ccc(C#CC4CC4)cc3)[C@@H]2C1	-0.9
OC[C@H]1[C@@H](c2ccc(C#CC3(O)CCCC3)cc2)[C@@H]2CN(Cc3ccccc3F)CCCCN12	3.6
CC(C)C#Cc1ccc([C@@H]2[C@@H](CO)N3C(=O)CN(C(=O)c4ccccn4)C[C@H]23)cc1	2.7
COC(=O)C[C@H]1CC[C@H]2[C@H](COc3ccc(NC(=O)Nc4cccc(C#N)c4)cc3C(=O)N2C)O1	-0.77
CN(C)CC#Cc1ccc([C@@H]2[C@H]3CN(C(=O)C4CCC4)CCCCN3[C@H]2CO)cc1	0.92
Cc1ccccc1-c1ccc(C2[C@H]3CNC[C@@H]2N3S(=O)(=O)Cc2ccccc2)cc1 (stereo partly specified)	-7.3*
COc1ccc2c3c([nH]c2c1)[C@@H](CO)N(C(=O)c1cccc(F)c1)CC31CN(C(=O)CC2CC2)C1	-0.27
O=C(c1cnccn1)N1CC(=O)N2[C@@H](CO)[C@H](c3ccc(-c4cccc(F)c4)cc3)[C@@H]2C1	-2.3
CN(C)C(=O)c1ccc(-c2ccc([C@H]3[C@@H](CO)N4CCCCN(C(=O)C5CC5)C[C@H]34)cc2)cc1	3.7
OC[C@@H]1[C@@H](c2ccc(C#Cc3ccccc3)cc2)[C@H]2CN(CC3CCOCC3)CCCCN12	1.5
CN(C)CC#Cc1ccc([C@@H]2[C@H](CO)N3CCCCN(C(=O)C4CCC4)C[C@@H]23)cc1	2.6
CCc1cnc(N2[C@@H](C#N)[C@H](c3ccc(C#CCC4CCCC4)cc3)[C@@H]2CO)s1	1.8
Cc1ccccc1-c1ccc([C@H]2[C@H]3CN(CC4CCOCC4)CCCCN3[C@H]2CO)cc1	-6.9*
O=C(c1cccc(F)c1)N1CC(=O)N2[C@H](C1)[C@H](c1ccc(C3=CCCC3)cc1)[C@@H]2CO	0.22
C/C=C/c1ccc([C@H]2[C@@H](CO)N3C(=O)CN(C(=O)c4ccc(F)cc4)C[C@@H]23)cc1	0.17
Cc1ccccc1-c1ccc(C2[C@H]3CNC[C@@H]2N3S(=O)(=O)c2cccc(F)c2)cc1 (stereo partly specified)	-3.4*!
CCc1nc(N2[C@@H](C#N)[C@@H](c3ccccc3-c3ccccc3C)[C@@H]2CO)sc1C	0.035
O=C(C[C@H]1CC[C@H]2[C@@H](COC[C@@H](O)CN2S(=O)(=O)c2ccccc2F)O1)N1CCC(Cc2ccccc2)CC1	-1.8
OC[C@H]1[C@@H](c2ccc(C#Cc3ccccc3)cc2)[C@H]2CN(Cc3cncnc3)CCCCN21	-0.52
O=C1CNC[C@@H]2[C@H](c3ccc(C#Cc4cccnc4)cc3)[C@@H](CO)N12	-0.78
CC(C)CC#Cc1ccc([C@H]2[C@@H](CO)N3C(=O)CN(C(=O)NC(C)C)C[C@H]23)cc1	3
SMILES	IDE exosite FP
CCCC(=O)N1CC2(C1)CN(Cc1ccccc1F)[C@@H](CO)c1c2c2ccc(OC)cc2n1C	-0.33
COCC(=O)NC[C@H]1[C@H](c2ccc(-c3ccccc3)cc2)[C@@H](CO)N1C(C)=O	2
C/C=C/c1ccc([C@H]2[C@@H](CO)N(C(=O)C3CC3)[C@@H]2CN(CC)C(C)=O)cc1	0.63
O=C(C1CCC1)N1CC(=O)N2[C@H](C1)[C@@H](c1ccc(C#Cc3cccc(F)c3)cc1)[C@@H]2CO	-1.3
O=C(O)[C@H]1[C@H](CO)[C@H]2Cn3c(cccc3=O)[C@H]2N1C(=O)NC1CCCC1	-0.19
Cc1ccccc1-c1ccc([C@H]2[C@H]3CN(C(=O)NC4CCCC4)CC(=O)N3[C@H]2CO)cc1	-12*
COc1ccccc1C#Cc1ccc([C@@H]2[C@H](C#N)N(C(=O)C3CCC3)[C@H]2CO)cc1	-7.1*
CO[C@@H](CN(C)Cc1cc(F)ccc1F)[C@@H](C)CN([C@H](C)CO)S(=O)(=O)c1ccc(C)cc1	0.99
O=C(Nc1ccccc1F)N1[C@@H]2CNC[C@H]1C2c1ccc(-c2ccccc2)cc1 (stereo partly specified)	3
COc1ccc(C[C@@H]2CCn3nncc3COC[C@H](c3ccccc3)NC2=O)cc1	-0.98
COCC(=O)N1CCC2(CC1)CN(Cc1ccccc1Cl)[C@@H](CO)c1[nH]c3cc(OC)ccc3c12	-3.6*
COc1cccc(-c2ccc([C@H]3[C@@H](C#N)N(C(=O)c4ccccn4)[C@@H]3CO)cc2)c1	-4.3*
CCC(=O)NC[C@@H]1[C@H](c2ccc(C3=CCCC3)cc2)[C@H](CO)N1C(=O)C1CC1	4.8
CN(C)C(=O)c1cccc(-c2ccc([C@@H]3[C@@H](CO)N4C(=O)CN(C(=O)C5CC5)C[C@H]34)cc2)c1	2.2
O=C(NC1CCCC1)N1CCCCN2[C@@H](CO)[C@@H](c3ccc(-c4ccncc4)cc3)[C@@H]2C1	4.8
O=C1CN(S(=O)(=O)c2cccc(F)c2)C[C@@H]2[C@H](c3ccc(-c4ccccc4)cc3)[C@@H](CO)N12	1.1
CCS(=O)(=O)NCC[C@H]1CC[C@@H](NS(=O)(=O)c2ccccc2C)[C@@H](CO)O1	-0.13
O=C(c1ccncc1)N1CC(=O)N2[C@H](CO)[C@@H](c3ccc(C#CCC4CCCC4)cc3)[C@H]2C1	2.6
CCCNC(=O)N1[C@H](CO)[C@@H]2c3ccccc3N(C(=O)c3ccncc3)C[C@@H]21	3
CC(C)N(C[C@H]1[C@@H](c2ccccc2)[C@@H](CO)N1CC1CC1)C(=O)C1CCC1	1
CN(C)C(=O)c1cccc(-c2ccc([C@@H]3[C@H]4CN(C(=O)C5CCC5)CCCCN4[C@H]3CO)cc2)c1	3.6
CO[C@H]1CN(C)C(=O)c2cc(NC(=O)NC(C)C)ccc2OC[C@@H](C)N(C(=O)CN(C)C)C[C@@H]1C	0.47
Cc1ccc(-c2ccc([C@@H]3[C@@H](CO)N4C(=O)CN(C(=O)CN5CCOCC5)C[C@H]34)cc2)cc1	-2.3
CN1C(=O)c2cc(NC(=O)Cc3cccs3)ccc2OC[C@H]2O[C@@H](CC(=O)NCCCN3CCOCC3)CC[C@H]21	0.06
N#C[C@@H]1[C@@H](c2ccc(-c3ccccc3)cc2)[C@@H](CO)N1C(=O)Cc1ccncc1	-4*
CC(=O)N1CCCCN2[C@H](CO)[C@@H](c3ccc(C#Cc4ccccc4F)cc3)[C@@H]2C1	-7.5*
Cc1ccccc1-c1ccc([C@H]2[C@H]3CN(C(=O)c4cccnc4)CC(=O)N3[C@H]2CO)cc1	-2
Cc1cccc(-c2ccc(C3[C@@H]4CN(C(=O)Nc5ccc(F)cc5)C[C@H]3N4)cc2)c1 (stereo partly specified)	-0.36
Cc1ccccc1-c1ccc([C@@H]2[C@@H](CO)N3CCCCN(C(=O)Nc4ccc(F)cc4)C[C@H]23)cc1	1.8
